High-throughput results from PubChem BioAssay.
Rows were chosen to be rich in hits. Some 2.8% of all compounds tested hit in one or more screens of this group.
HIF act – HIF pathway transcriptional activation; U2OS HRE-luciferase reporter, luminescence; normalized: DMSO 0%, desferrioxamine 100%; activation, % at 7.5 µM (by protocol); 300,000 compounds, 0.32% hits; AID 1910;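 active = mean activation of at least 10% of the iron chelator positive control signal, with at least half of replicates also reaching 10%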
AHR act – activates the human aryl hydrocarbon receptor. activation, % at 5 µM. AHR-responsive luciferase reporter cells, luminescence. AID 2796. 320,000 compounds, 2.5% hits. P35869; in the data active = activation above about 47%
Target sequence (P35869 whole entry, looked up): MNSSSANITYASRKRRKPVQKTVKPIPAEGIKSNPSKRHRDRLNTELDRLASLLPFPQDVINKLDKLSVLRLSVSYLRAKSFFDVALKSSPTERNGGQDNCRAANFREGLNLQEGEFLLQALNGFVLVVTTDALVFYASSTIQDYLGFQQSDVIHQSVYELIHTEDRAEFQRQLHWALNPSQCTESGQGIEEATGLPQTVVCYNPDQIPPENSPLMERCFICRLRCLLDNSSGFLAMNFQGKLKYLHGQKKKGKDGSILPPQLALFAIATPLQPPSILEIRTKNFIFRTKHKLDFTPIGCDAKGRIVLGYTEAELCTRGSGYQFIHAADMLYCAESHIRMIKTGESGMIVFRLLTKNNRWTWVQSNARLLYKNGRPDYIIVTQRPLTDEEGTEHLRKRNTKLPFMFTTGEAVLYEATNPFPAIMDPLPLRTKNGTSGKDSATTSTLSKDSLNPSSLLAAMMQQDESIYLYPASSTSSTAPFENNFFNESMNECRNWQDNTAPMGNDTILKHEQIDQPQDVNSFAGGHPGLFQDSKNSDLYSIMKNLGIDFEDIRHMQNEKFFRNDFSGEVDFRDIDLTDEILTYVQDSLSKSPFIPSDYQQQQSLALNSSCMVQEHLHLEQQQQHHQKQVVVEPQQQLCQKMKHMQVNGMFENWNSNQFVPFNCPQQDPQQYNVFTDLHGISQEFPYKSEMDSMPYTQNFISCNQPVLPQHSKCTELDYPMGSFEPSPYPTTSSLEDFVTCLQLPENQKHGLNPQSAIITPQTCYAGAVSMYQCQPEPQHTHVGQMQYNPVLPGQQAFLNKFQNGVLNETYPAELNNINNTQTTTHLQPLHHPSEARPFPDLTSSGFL
pCIP destab – compounds decreasing mouse p/CIP protein stability. decrease of EGFP signal, % at 10 µM. Q05BA5. F442A p/CIP-EGFP cells, EGFP fluorescence, 16 h. AID 1984. 290,000 compounds, 0.01% hits;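 active = EGFP signal decrease of at least 30% at 10 µM or well 3 SD below plate mean, unless failing retest; inactive = the rest, including hits failing retest or dose response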
PolyA inhibitor – blocks polyadenylation in yeast reporter cells; 300,000 compounds, 0.02% hits; activity score, % at 12 µM; S. cerevisiae SKY197-pL101 polyadenylation reporter, beta-gal luminescence; efflux-impaired pdr1/pdr3 knockout yeast; score 100 = 6 SD above DMSO; AID 1875;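 active = lowest replicate activity score at least 50, where 100 means six control SD above control mean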;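 also: yeast exposed to compound for 9 h at 30 °C; higher score means more reporter readthrough which indicates perturbed polyadenylation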
Platelet DG rel – platelet dense granule release activity. human platelet-rich plasma, SFLLRN dense granule ATP release, luminescence. 300,000 compounds, 0.22% hits. AID 1663. inhibition, %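 (compounds screened at 7.5 µM in platelet-rich plasma)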;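 active = mean replicate score, as percent of positive control, at or above 50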
Large screens that a line does not name were inactive.

CN(CCC1CCOCC1)C(=O)CC1C(=O)NCCN1Cc1c(F)cccc1Cl (centres undefined)	none
CCOc1ccccc1/C=C/C(=O)c1ccc(Cl)cc1	AHR act 70
Oc1c(N=NC(=S)Nc2ccccc2F)c2ccccc2n1Cc1ccccc1	none
CCOc1ccc(S(=O)(=O)Nc2ccc(C(=O)N/N=C(\C)c3ccc(-n4ccnc4)cc3)cc2)cc1	AHR act 53.7
CC(C)CCN1CCN(CC#Cc2ccccc2)CC1CCO (centres undefined)	none
COc1cc(C(=O)Nc2nc3ccccc3[nH]2)cc(OC)c1OC	none
Cc1cccc(NC(=O)CSc2nc3c([nH]c4ccccc43)c(=O)n2C)c1	none
Cc1sc(N/N=C/C=C/c2ccccc2)nc1-c1ccccc1	AHR act 73.3
Cn1c(N)c(C(=O)c2ccc(Cl)cc2)c(=O)n(C)c1=O	none
O=C(Nc1ccc2ccccc2c1)c1cccc([N+](=O)[O-])c1	AHR act 68
CCn1c(N2CCC(Cc3ccccc3)CC2)nc2c1c(=O)[nH]c(=O)n2C	HIF act 17.0
Cc1cc(C)n(Cc2ccc(C(=O)Nc3cccc(Br)c3)o2)n1	AHR act 74
CN1CCN(/N=C/c2c3ccccc3c(Cl)c3ccccc23)CC1	AHR act 56.5
Cn1cccc1C1CCCN1CC(=O)Nc1ccc(C(N)=O)cc1 (centres undefined)	none (no result: HIF act, pCIP destab, PolyA inhibitor, Platelet DG rel)
CCCCCCCCn1c2c(c(=N)c3ccccc31)CCC2	none (no result: AHR act)
CC(C)[C@@H](C(=O)N1CCCC1)N1C(=O)N2CCc3c([nH]c4ccccc34)[C@@]2(C)C1=O	none
Cn1nnnc1N=N/C(=N/Nc1ccccc1)c1ccccc1	HIF act 181.9
COc1ccc(/C=N\NC(=O)c2sccc2C)cc1Cn1nc(C)cc1C	AHR act 57
CNc1ccc(S(=O)(=O)NCC(=O)OC(C)C(=O)N(C)Cc2ccccc2)cc1[N+](=O)[O-] (centres undefined)	none (no result: HIF act, pCIP destab, PolyA inhibitor, Platelet DG rel)
O=[N+]([O-])c1cc(Cl)cc(/C=N\Nc2ccccn2)c1O	HIF act 20.8
O=C(Nc1ccc2c(c1)OCO2)c1ccc(=O)[nH]n1	AHR act 78
Fc1ccc(-c2csc(Nc3ccccn3)n2)c(F)c1	AHR act 78
CC(C)C[C@H](CO)Nc1nc(Nc2cccc(Cl)c2)c2ncn(C(C)C)c2n1	none
CC(=O)c1cc2c(cc1NC(=O)C1CN(C(C)=O)c3ccccc3O1)OCO2 (centres undefined)	AHR act 52.6 (no result: HIF act, pCIP destab, PolyA inhibitor, Platelet DG rel)
O=C(CCNC(=O)C1CCN(S(=O)(=O)c2ccccc2)CC1)NCc1ccc(Cl)c(Cl)c1	Platelet DG rel 58.2
COc1cc(NC(=O)c2cccc(C)c2)c(OC)cc1NC(=O)CN1CCOCC1	none
O=C(Nc1ccccc1C(=O)NCCc1ccccc1)c1cnccn1	AHR act 61
Cc1nn(C(C)C)c(C)c1CN1CCC(C(=O)Nc2cccc(-c3cccc(F)c3)c2)CC1	none
CSc1nsc(SCC(=O)Nc2ccc(Br)cn2)n1	AHR act 48
COc1ccccc1C(=O)Nc1nc2ccccc2[nH]1	Platelet DG rel 57
Oc1nc(Nc2ccc(F)cc2)sc1/C=C1\C=Nc2ccccc21	AHR act 122
COc1ccc(-c2n[nH]c(C)c2-c2cc(OC)ccc2O)cc1	none
O=C(N=C1N=C2C=CC(Br)=CN2Cc2ccccc21)c1ccc([N+](=O)[O-])cc1[N+](=O)[O-]	AHR act 94
COc1ccc(/C=N/NC(=S)Nc2cc(C(F)(F)F)ccc2Cl)cc1	AHR act 54.3
COc1cc(CNCCc2ccc(S(N)(=O)=O)cc2)ccc1OCC(=O)NC(C)(C)C	AHR act 49.0
COc1ccccc1C(=O)Nc1ccc2c(c1)C(=O)NC2=O	AHR act 58
COc1ccc(C(=O)NCC(c2ccco2)N(C)C)cc1S(=O)(=O)NCc1ccc(Cl)cc1 (centres undefined)	none (no result: HIF act, pCIP destab, PolyA inhibitor, Platelet DG rel)
Cc1ccc(F)c(NC(=O)c2c(-c3ccccc3)noc2C)c1	none
COc1ccccc1/C=C/C=N/NC(=O)c1ccc2nc[nH]c2c1	none
Oc1nc(Nc2cccc(Cl)c2)sc1/C=C1\C=Nc2ccccc21	AHR act 117
COc1ccc(-c2[nH]c(-c3ccc(C)cc3)nc2SCC(=O)Nc2nccs2)cc1	AHR act 55
COc1ccc(NC(=O)/C(C#N)=C/c2ncc([N+](=O)[O-])n2C)c(OC)c1	none
O=C(NC(=S)Nc1nc2c(ccc3ccccc32)s1)c1cccs1	AHR act 67
COc1ccc2nc(NNC(=O)c3cc(=O)c4ccccc4o3)sc2c1	AHR act 73.4
CC(=O)c1ccc(NC(=O)c2ccc3snnc3c2)cc1	none
COc1ccc(Cl)cc1NC(=O)c1cnc2n(c1=O)CCS2	none
CN(CC(=O)Nc1ccc(N2CCOCC2)cc1)CC(=O)Nc1ccc(N2CCOCC2)cc1	AHR act 52
O=C(/C=C/c1ccc2c(c1)OCO2)Nc1nc(-c2ccccc2)cs1	none
CC(=O)c1c(C)[nH]c(C(=O)CSc2nnc(-c3cccs3)n2Cc2ccccc2)c1C	none
CN1C(=O)S/C(=C\c2ccc(-n3cncn3)cc2)C1=O	none
Cc1ccccc1Cn1cc(NC(=O)c2cc(-c3cccs3)on2)cn1	none
COc1ccccc1NC(=O)c1cnc2n(c1=O)CCS2	AHR act 67
Cc1nc(C)c(C(=O)Nc2nc3c(C)cccc3s2)o1	none
CCOC(=O)/C(N=Nc1ccc(F)cc1)=C(/O)c1ccc([N+](=O)[O-])cc1	HIF act 14
CC1=NN(c2ccccc2)C(=O)C1(C)[N+](=O)[O-] (centres undefined)	none
Cc1cc(C)c(OCC(=O)NCC(C)(C)N2CCOCC2)c(C)c1	none (no result: pCIP destab, Platelet DG rel)
O=C(/C=C/c1ccccc1O)c1ccc(Cl)cc1	AHR act 66
CC(=O)Nc1ccc(C(=O)NNC(=O)c2ccccc2-n2cccc2)cc1	none (no result: HIF act, pCIP destab, PolyA inhibitor, Platelet DG rel)
COCCC(=O)N1CCC(Oc2ccc(C(=O)N3CCC[C@H]3CO)cc2)CC1	none (no result: AHR act)
N#CC1=C(N2CCOCC2)/C(=C\c2ccccc2)CC1	AHR act 49
CN1CCc2nc(SCCOc3ccccc3)c(C#N)cc2C1	none
O=C1CCCc2ccccc2N1Cc1ccc(F)cc1	HIF act 42
COc1ccc(C(=O)NC2=Nc3ccccc3N=C(C)C2c2ccccc2)cc1 (centres undefined)	HIF act 25
N#Cc1c(-c2ccccc2)cc(-c2ccccc2)[nH]c1=O	none
O=C(c1cc2n(n1)C(C(F)(F)F)CC(c1ccc(F)cc1)N2)N1CCCC1 (centres undefined)	none
C/C(=N/NC(=O)CC1N=C(Cc2ccccc2)NNC1=O)c1cccnc1 (centres undefined)	AHR act 62.2
CC1CC1C(=O)Nc1nc2ccc(Cl)cc2s1 (centres undefined)	AHR act 67.2 (no result: pCIP destab)
CCOC(=O)c1c(C)[nH]c(C)c1C(=O)COC(=O)c1cccs1	none (no result: HIF act, pCIP destab, PolyA inhibitor, Platelet DG rel)
CC(C)C(=O)Nc1nnc(SCC(=O)NCc2cccs2)s1	none
COc1cc(SC)ccc1C(=O)NNC(=O)c1cc(C)oc1C	PolyA inhibitor inconclusive, Platelet DG rel 58 (no result: pCIP destab)
Cc1cc2cc(C)c3nnc(SCc4ccccn4)n3c2cc1C	AHR act 72.8
CC1(c2ccc3ccccc3c2)NC(=O)N(CC(=O)Nc2ncccc2O)C1=O (centres undefined)	none (no result: HIF act, pCIP destab, PolyA inhibitor, Platelet DG rel)
Oc1cccc(Nc2nc(O)c(/C=C3\C=Nc4ccccc43)s2)c1	none (no result: HIF act, PolyA inhibitor, Platelet DG rel)
CCN(CC(=O)Nc1ccccc1OC)CC(=O)Nc1sccc1C#N	none
